Screening results (PubChem)
The entries come from a sample that favours hits as a whole.
INS promoter inh = inhibitors of insulin promoter-driven GFP, primary screen, imaging, TRM-6 cells (human fetal islet line), eGFP reporter, cell count | reporter expression induced with tamoxifen | inhibition, % at 2 µM | 0.9% of 130,000 active;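 active = inhibition above the mean plus 3 SD, with well images judged a real hit on visual review, cut at about 60% in these data, passing the limit was not always enough; inconclusive = inhibition over the cutoff but images rejected on review; inactive = inhibition not above the cutoff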
Insulin prom up = insulin promoter activators in MIN6 cells, imaging, high-content screening, mouse beta cells | MIN6 insulin promoter-GFP reporter; active compounds read high | z-score at 5 µM | 0.3% of 190,000 active | AID 1625, 2009;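 active = z-score above 3 at 5 µM with at least 500 cells counted in the well; inconclusive = wells under 500 cells, flagged as cytotoxic or low count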
HSV augment = enhancers of HSV replication in host cells, fold increase, host cell viability | HSV replication augmentation in cells | maximum fold increase | 0.005% of 220,000 active; in the data active = maximum fold increase above about 1.5; inconclusive = no clear call, values can overlap the other calls; tested in PC3 cells
ROMK primary = ROMK potassium channel modulators, primary screen, cell-based, thallium flux, MLSMR library. ATP-sensitive inward rectifier potassium channel 1 (Homo sapiens), P48048. Tet-inducible ROMK, thallium flux fluorescence; actives lie on both sides. B-score at 10 µM. 2% of 130,000 active. AID 1918, 2009;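 active = signal ratio slope over the read window, or its plate-corrected B-score, at least 3 SD from the plate mean, either direction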;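 note: B-score of the F/F0 ratio slope over 7 to 12 s after thallium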
Target sequence (P48048 whole entry, looked up): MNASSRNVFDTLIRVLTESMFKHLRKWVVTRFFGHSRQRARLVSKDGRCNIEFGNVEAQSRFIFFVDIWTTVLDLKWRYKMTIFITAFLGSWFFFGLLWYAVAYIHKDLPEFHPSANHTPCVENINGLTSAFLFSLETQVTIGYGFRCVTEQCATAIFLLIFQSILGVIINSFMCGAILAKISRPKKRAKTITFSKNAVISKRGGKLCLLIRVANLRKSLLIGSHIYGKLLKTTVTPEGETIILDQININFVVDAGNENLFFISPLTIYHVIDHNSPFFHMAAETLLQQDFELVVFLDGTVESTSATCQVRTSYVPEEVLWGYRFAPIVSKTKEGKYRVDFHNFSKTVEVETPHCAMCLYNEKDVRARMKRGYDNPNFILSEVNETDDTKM
Tb hexokinase = Trypanosoma brucei hexokinase 1 inhibitors, primary screen, biochemical, G6PDH-coupled NADH absorbance, MLSCN library | 0.11% of 220,000 active | inhibition, % at 10 µM | recombinant TbHK1, G6PDH-coupled NADH A340 | AID 1430, 2008;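 active = inhibition of 50% or more in the single-dose primary screen; inactive = inhibition below 50%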
ROMK retest = ROMK channel modulator hit retest, confirmation, cell-based, thallium flux, duplicate, resupplied hits. shares compounds with ROMK primary. fluorescence ratio; active compounds read low. normalized thallium flux (F/F0 slope) at 10 µM. 54% of 3,000 active. AID 1917, 2009;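 active = Flux at 10 µM at least 3 SD below or above vehicle control mean in one or both replicates; inconclusive = no clear call, values can overlap the other calls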
* marks the source's active call; other numbers are inactive results; i = inactive; ? = inconclusive; . = not tested or not shown.

SMILES	INS promoter inh	Insulin prom up	HSV augment	ROMK primary	Tb hexokinase	ROMK retest
O=C(CCN1CCC(c2ccccc2)C1)c1cccs1 (stereo not given)	35	0.26	i	.	2	.
Cc1nc2ncccn2c1-c1csc(Nc2ccccc2)n1	-71	-0.14	i	-1.4	-9	.
O=C(O)c1cccnc1SCC(=O)N1CCCc2ccccc21	.	0.27	i	2.4	1	.
O=C(c1ccc(-c2cc(Cl)ccc2Cl)o1)N1CCOCC1	-67	.	i	-3.5*	-1	0.063*
COc1ccc(-n2c(=O)c3c4c(sc3n(CC(N)=O)c2=O)CCCCC4)cc1	.	-0.55	i	1.1	0	.
O=C(Nc1cnn(C23CC4CC(CC(C4)C2)C3)c1)c1cc(-c2ccccc2)on1	31	-0.45	i	0.44	7	.
Cc1ccc(-c2csc(NC(=O)C[n+]3cc(-c4ccc(C)cc4)n4c3CCC4)n2)cc1	.	-0.12	i	.	4	.
O=C(COC(=O)c1ccc(CNS(=O)(=O)c2ccc(F)c(Cl)c2)cc1)NCC1CCCCC1	-40	0.08	i	.	-3	.
O=C(Oc1coc(CSc2nnc(NC(=O)C3CC3)s2)cc1=O)c1c(F)cccc1F	33	-0.17	i	-0.018	3	.
COc1ccccc1-c1cc(-c2cc(Cl)ccc2O)n[nH]1	.	0.61	i	2.5	-10	?
CCCCOC(=O)CSC1=C(C#N)C(c2cccnc2)C(C(=O)OCC)=C(c2ccccc2)N1 (stereo not given)	.	-0.93	i	-3.4*	6	0.067*
COc1cc(C2C(C#N)=C(N)Oc3cc4c(cc32)OCO4)cc(OC)c1OC (stereo not given)	-121	.	i	4.7*	-4	0.083
N#C/C(=C/c1ccncc1)c1nc2ccccc2c(=O)[nH]1	.	0.16	i	-6.6*	-19	0.042*
Cc1ccc(C(=O)Nc2ccnc(-c3cccnc3)n2)cc1	28	0.15	i	4.6*	-3	0.11*
O=C(COC(=O)COc1cccc(Br)c1)Nc1c(Cl)cccc1Cl	-61	-0.78	i	0.46	-3	.
O=C(C[n+]1cc(-c2ccc(Br)cc2)n2c1CCCCC2)c1ccccc1	.	-0.74	i	-3*	-1	0.068*
Cc1ccc(CCNc2ccc3ccccc3c2)cn1	49	.	i	-1.4	1	.
CC1=Nc2ccccc2N=C(NC(=O)CN2CCN(c3ccccc3)CC2)C1c1ccccc1 (stereo not given)	.	-0.98	i	3.2*	-6	0.084
O=C(CN1CCN(S(=O)(=O)c2ccc(Cl)s2)CC1)N1CCOCC1	.	0.13	i	-3.2*	9	0.076
CCC(C)NC(=O)CSc1nc2c(sc3ccccc32)c(=O)n1CCCN1CCOCC1 (stereo not given)	15	0.66	i	2.6*	-27	0.076
CC12CCC(C(=O)Nc3ccc(Br)cn3)(OC1=O)C2(C)C (stereo not given)	.	0.04	i	.	-3	.
COc1ccc(NC(=O)c2sccc2C)cn1	.	0.65	i	0.35	3	.
COc1ccc(/C=N\NC(=O)c2c(C)nc3ccc(Br)cn23)cc1	-346	0.7	i	2.3*	-11	0.098*
C/C(=N\Nc1nc(C(=O)O)cs1)c1ccccc1	.	-0.21	i	.	-6	0.077
O=C1N(Cc2cccc(Cl)c2)C[C@@H]2C[C@@H](c3c[nH]c4ccccc34)N3CCC[C@@]123	.	2	i	-1.3	-7	.
SMILES	INS promoter inh	Insulin prom up	HSV augment	ROMK primary	Tb hexokinase	ROMK retest
O=C(c1nc2ccc(Cl)cn2c1CNCCn1ccnc1)N1CCCCCCC1	55	.	i	-0.037	-2	.
O=C(C[n+]1cc(-c2ccc(Cl)cc2)n2c1CCC2)Nc1nc(-c2ccc(F)cc2)cs1	.	0.23	i	-5.8*	21	0.051*
c1ccc2c(c1)OCCOCCOCCOCCOCCOc1ccccc1OCCOCCOCCO2	.	-4	i	-4.8*	-5	0.042*
O=c1nc(SCc2cccc(C(F)(F)F)c2)nc2ccccn12	11	0.72	i	-0.54	-6	.
Cc1nc2ncnn2c(N2CCN(C(c3ccccc3)c3ccccc3)CC2)c1C	-55	-1.4	i	1	-12	.
O=C(Cc1ncc(C(F)(F)F)cc1Cl)NCCc1ccccc1	-9	1.2	i	-0.37	-2	.
CC(Sc1ncc(C(F)(F)F)cc1Cl)C(=O)NCC1CCCO1 (stereo not given)	.	-0.41	i	0.41	-12	.
O=C(O)c1ccc(-c2nc(-c3ccccc3)cs2)cc1	-18	0.1	i	-0.92	-14	.
COc1ccc(CN(C2CCCCC2C)S(=O)(=O)c2ccc(S(=O)(=O)N(C)C)cc2)cc1OC (stereo not given)	-24	-0.14	i	.	-19	0.077
CCN1C(=O)c2cccc3c(S(=O)(=O)Nc4ccccc4OC)ccc1c23	-109	-0.17	.	.	29	0.062*
CC1CCCN(c2nc3ccccc3nc2C(C#N)S(=O)(=O)c2cccs2)C1 (stereo not given)	24	-0.23	i	-4.5*	-2	0.059*
CC(=O)c1ccc(N2CCN(C(=O)COc3ccc(F)cc3)CC2)c(F)c1	-12	-1.7	i	-2.8*	-15	0.061*
O=CN/C=C/c1cc(O)ccc1O	.	-0.55	i	.	3	.
CCC(=O)Oc1ccc(C(=O)Nc2c[nH]c(=O)[nH]c2=O)cc1	18	-5	i	1	-1	.
CCCCCN1C=CC=C/C1=C\C=C(C#N)C#N	.	0.4	?	.	-3	.
CCN(CC)CCCN(Cc1cc2cc3c(cc2[nH]c1=O)OCO3)C(=S)Nc1ccccc1	.	.	i	-0.45	-17	.
C=C1CCN([C@@H](CC(C)C)C(=O)NCc2cc(OC)c(OC)c(OC)c2)S(=O)(=O)c2ccccc21	.	.	i	.	.	.
CCn1cc(C2=NC(c3ccccc3)CO2)c2ccccc21 (stereo not given)	25	0.1	i	-1.2	1	.
COc1ccc(CCNC(=S)NC2CCN(Cc3ccccc3)CC2)cc1OC	.	0.35	i	0.12	0	.
CC(C)CCc1noc(CN(CC2CCC2)CC2CCCO2)n1 (stereo not given)	.	-0.6	i	.	7	.
CCN(CC)c1ccc(/C=C2\C(=O)N(c3nnc(C)c(=O)[nH]3)N=C2C)cc1	.	0.7	i	.	-15	0.029*
CC1=Nc2ccccc2N=C(NC(=O)CSC(=S)N2CCCCC2)C1c1ccccc1 (stereo not given)	.	0.54	i	-0.73	-5	.
O=C(N(c1ccccc1)c1ccccc1)N(c1ccccc1)c1ccccc1	.	0	i	.	0	.
CCOC(=O)N1CCC(n2c(SCC(=O)NCCC3=CCCCC3)nc3ccccc3c2=O)CC1	.	-1.7	i	-7*	2	?
Cc1ccc(C2C3CSCC=C3C(C#N)=C(N)C2(C#N)C#N)cc1 (stereo not given)	4	-1.9	?	-0.26	0	.
Cc1cc(C)cc(Nc2nc3c([nH]2)c(=O)n(C)c(=O)n3C)c1	58	0.72	i	0.44	-11	.
